Molecules are shown by their SMILES. Compounds without any hit were thinned out: in the full panel of roughly 83,000, 20% have a hit.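 Activity criterion: percent growth below 10, measured after cells in 96-well plates were exposed to a single compound concentration for 48 hours.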 Unmarked numbers belong to inactive results. The source made the active and inactive calls.

Among the test systems are NCI-H23 lung; NCI-H226 lung; NCI-H322M lung; HOP-62 NSCLC; NCI-H460 lung; HOP-92 NSCLC; NCI-H522 lung; A549/ATCC NSCLC; 786-0 renal; COLO 205 colon; DU-145 prostate; K-562 leukemia; MALME-3M melanoma; MDA-MB-231 breast; RXF 393 renal; SF-268 CNS; SF-295 CNS; SF-539 CNS; UACC-257 melanoma; M14 melanoma.
Assay in all cases: NCI-60 one-dose screen, 48 h (100 = growth as untreated, 0 = no growth, -100 = all killed)
Holding throughout (conditions): 10 µM unless noted

Take `O=C(Nc1cccc(Cl)c1)Nc1ncc(CCNc2ncnc3ccsc23)s1`: the growth is 30.6% in the assay with NCI-H23 lung; 10.8% in the assay on NCI-H226 lung; 55.5% in the assay with NCI-H322M lung; 11.8% in the assay with HOP-62 NSCLC; 20.1% in the assay on NCI-H460 lung; 40.9% in the assay on HOP-92 NSCLC. Besides, the growth was 13% in the assay with NCI-H522 lung; 14.9% with A549/ATCC NSCLC; 42.1% with 786-0 renal; -4.76% (active) in the assay on COLO 205 colon; 50.6% in the assay with DU-145 prostate; 13.8% in the assay with K-562 leukemia. Moreover, the growth in the assay with MALME-3M melanoma was 19%; in the assay on MDA-MB-231 breast, 41.5%; with RXF 393 renal, -0.457% (active); in the assay with SF-268 CNS, 39.4%; in the assay on SF-295 CNS, 20%; in the assay with SF-539 CNS, 24%. Besides, the growth in the assay on UACC-257 melanoma is 11.5%.
`O=c1[nH]ccc2c(S(=O)(=O)N3CCCNCC3)cccc12`: the growth in the assay with NCI-H23 lung was 78.5%; with NCI-H226 lung it was 81.7%; with NCI-H322M lung, 29.6%; in the assay with HOP-62 NSCLC it was 68.8%; with NCI-H460 lung, 95.3%; in the assay with HOP-92 NSCLC, 30%. Besides, the growth in the assay on NCI-H522 lung was 17.3%; with A549/ATCC NSCLC, 81.3%; in the assay on 786-0 renal it was 54%; in the assay on COLO 205 colon, 112%; in the assay on DU-145 prostate, 62.2%; in the assay on K-562 leukemia, 104%. Moreover, the growth with MALME-3M melanoma was 82.2%; with MDA-MB-231 breast, 87.3%; in the assay with RXF 393 renal it was 57.8%; in the assay with SF-268 CNS it was 54.3%; in the assay with SF-295 CNS, 74.5%; with SF-539 CNS, 76.5%. In addition, the growth in the assay on UACC-257 melanoma is 99.1%.
For the molecule `O=C(Cn1ccc2ccccc21)Nc1ccc(-c2nc3ccccc3s2)cc1`, the growth in the assay with NCI-H23 lung is 94%; with NCI-H226 lung it was 102%; in the assay with NCI-H322M lung it was 98.8%; in the assay on HOP-62 NSCLC it was 103%; in the assay on NCI-H460 lung, 105%; with HOP-92 NSCLC it was 105%. Moreover, the growth in the assay on NCI-H522 lung was 102%; in the assay with A549/ATCC NSCLC it was 98.3%; in the assay on 786-0 renal, 103%; with COLO 205 colon, 101%; in the assay on DU-145 prostate, 101%; in the assay on K-562 leukemia, 103%. In addition, the growth in the assay on MALME-3M melanoma is 108%; with MDA-MB-231 breast, 108%; in the assay on RXF 393 renal, 113%; in the assay with SF-268 CNS it was 96.6%; with SF-295 CNS it was 103%; with SF-539 CNS, 102%. For the same molecule, the growth with UACC-257 melanoma was 100%; in the assay with M14 melanoma, 108%.
As for `O=C(c1ccc(/C=C/c2n[nH]c3ccccc23)cc1)N1CCNCC1`, the growth was 24.8% with NCI-H23 lung; 3.94% (active) in the assay on NCI-H226 lung; 33.5% with NCI-H322M lung; 16.5% in the assay with HOP-62 NSCLC; 10.7% in the assay on NCI-H460 lung; -3.02% (active) in the assay on HOP-92 NSCLC. The growth with NCI-H522 lung is 36.2%; in the assay with A549/ATCC NSCLC, 22.4%; with 786-0 renal it was 37.7%; with COLO 205 colon, -42% (active); in the assay with DU-145 prostate, 39.6%; in the assay with K-562 leukemia, 12.4%. In addition, the growth with MALME-3M melanoma is 10.4%; in the assay on MDA-MB-231 breast, 27.1%; in the assay with RXF 393 renal, -15.4% (active); in the assay on SF-268 CNS, 39.2%; with SF-295 CNS it was 51.4%; with SF-539 CNS, -12% (active). Further, the growth was 35.9% with UACC-257 melanoma and 27.8% in the assay with M14 melanoma.
As for `COc1cccc(NC(=O)Nc2ccc(Nc3ncnc4sc5c(c34)CCN(C(=O)CCl)C5)cc2)c1`, the growth is 96.7% in the assay with NCI-H23 lung; 88.9% with NCI-H226 lung; 96.8% in the assay on NCI-H322M lung; 88.7% with HOP-62 NSCLC; 98.1% in the assay on NCI-H460 lung; 97.1% in the assay on HOP-92 NSCLC. The growth with NCI-H522 lung is 71.6%; in the assay on A549/ATCC NSCLC it was 91%; with 786-0 renal, 103%; in the assay with COLO 205 colon it was 104%; in the assay with DU-145 prostate, 118%; in the assay with K-562 leukemia, 91.3%. Further, the growth was 116% in the assay with MALME-3M melanoma; 92.7% in the assay with MDA-MB-231 breast; 99.1% in the assay with RXF 393 renal; 91.3% with SF-268 CNS; 98.1% with SF-295 CNS; 106% in the assay on SF-539 CNS. In addition, the growth in the assay with UACC-257 melanoma was 93.4%.
Regarding `O=C(Cn1ccnc1)Nc1ccc(-c2nc3ccccc3s2)cc1`, the growth was 57.4% in the assay on NCI-H23 lung; 66.6% in the assay on NCI-H226 lung; 98.3% in the assay on NCI-H322M lung; 83.8% with HOP-62 NSCLC; 79.8% with NCI-H460 lung; 75.8% in the assay with HOP-92 NSCLC. In addition, the growth is 74.7% in the assay with NCI-H522 lung; 70.3% with A549/ATCC NSCLC; 78% with 786-0 renal; 80.8% with COLO 205 colon; 81.1% in the assay with DU-145 prostate; 39.6% in the assay on K-562 leukemia. Also, the growth in the assay on MALME-3M melanoma was 81.8%; in the assay with MDA-MB-231 breast, 80.1%; with RXF 393 renal, 102%; in the assay with SF-268 CNS, 81.1%; with SF-295 CNS it was 65.5%; in the assay with SF-539 CNS, 81.3%. The growth with UACC-257 melanoma was 67.6%.
On to `CN1CCN(CCCOc2cccc3nc(Nc4ccc(Cl)c(C(F)(F)F)c4)ccc23)CC1`, for which the growth in the assay with NCI-H23 lung is 18.8%; with NCI-H226 lung, 77.1%; in the assay on NCI-H322M lung, 15.9%; with HOP-62 NSCLC it was 15.5%; with NCI-H460 lung, -19.3% (active); in the assay on HOP-92 NSCLC it was 10.2%. The growth in the assay with NCI-H522 lung is -40.6% (active); in the assay on A549/ATCC NSCLC, 6.87% (active); with 786-0 renal, -42.9% (active); with COLO 205 colon, -61.6% (active); in the assay with DU-145 prostate it was 4.82% (active); in the assay on K-562 leukemia, -41.3% (active). The growth in the assay on MALME-3M melanoma is 34.1%; in the assay with MDA-MB-231 breast it was -44.5% (active); with RXF 393 renal, 14.7%; in the assay on SF-268 CNS, 28.3%; in the assay on SF-295 CNS it was -11% (active); in the assay on SF-539 CNS, 7.03% (active). Further, the growth with UACC-257 melanoma is 59.3%.
Consider `CC(C)[C@@H]1CC[C@@H]2[C@@H]1[C@H](OC(=O)/C=C/c1ccccc1)[C@]1(C(C)C)C[C@@H](OC(=O)CO)[C@@]2(C)O1`, for which the growth in the assay on NCI-H23 lung is 83.1%; in the assay with NCI-H226 lung, 63.2%; in the assay with NCI-H322M lung, 105%; with HOP-62 NSCLC, 87.4%; in the assay on NCI-H460 lung, 89.3%; in the assay with HOP-92 NSCLC, 68.6%. The growth in the assay with NCI-H522 lung is 65.9%; in the assay on A549/ATCC NSCLC it was 71.4%; in the assay on 786-0 renal, 78.1%; in the assay with COLO 205 colon, 84.6%; with DU-145 prostate, 86%; in the assay on K-562 leukemia it was 78.3%. For the same molecule, the growth in the assay with MALME-3M melanoma was 80.3%; in the assay with MDA-MB-231 breast it was 77.7%; in the assay with RXF 393 renal it was 23.4%; with SF-268 CNS it was 56.8%; in the assay on SF-295 CNS, 92.2%; in the assay with SF-539 CNS it was 97.1%. For the same molecule, the growth with UACC-257 melanoma is 84.1%; in the assay with M14 melanoma, 95.8%.

For the origin of these results see PubChem BioAssay (NCI).
